Experimental data published in PubChem BioAssay AID1159580 (chemical genetic matrix, 2015).
About 2,000 (36%) of roughly 5,500 compounds were called active. Another 18% or so got no clear call; they are omitted. Rule as the data show it: active = normalized growth mostly below about 0.91 (no sharp cut-off); inconclusive = no clear call, values can overlap the other calls; inactive = mostly above about 0.92. The list shows a part of the results.

Assay: chemical genetic growth profiling, strain panel (AID 1159580);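 also: tested at 20 µM; growth read once vehicle control cultures reached saturation at 30 °C; 1 = growth at the plate median or of vehicle wells; lower values mean less growth of the strain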
Conditions: growth OD

Measured: normalized growth

COC(=O)c1ccc2c(c1)N(C)S(=O)(=O)CC2=O
inactive: S. cerevisiae deletion strains, locus YBR229C, strain ROT2, stronger effect = lower value 0.998 | S. cerevisiae deletion strains, locus YDL101C, strain DUN1, stronger effect = lower value 0.964 | S. cerevisiae deletion strains, locus YDR150W, strain NUM1, stronger effect = lower value 0.997 | S. cerevisiae deletion strains, locus YEL061C, strain CIN8, stronger effect = lower value 0.975 | S. cerevisiae deletion strains, locus YGR078C, strain PAC10, stronger effect = lower value 1 | S. cerevisiae deletion strains, locus YHR030C, strain SLT2, stronger effect = lower value 0.994 | S. cerevisiae deletion strains, locus YHR087W, strain rtc3, stronger effect = lower value 1 | S. cerevisiae deletion strains, locus YJR043C, strain POL32, stronger effect = lower value 1.02 | S. cerevisiae deletion strains, locus YJR075W, strain HOC1, stronger effect = lower value 1.01 | S. cerevisiae deletion strains, locus YLR039C, strain RIC1, stronger effect = lower value 0.989 | S. cerevisiae deletion strains, locus YLR058C, strain SHM2 (second series), stronger effect = lower value 1.01 | S. cerevisiae deletion strains, locus YLR085C, strain ARP6, stronger effect = lower value 0.853 | S. cerevisiae deletion strains, locus YLR262C, strain YPT6, stronger effect = lower value 0.998 | S. cerevisiae deletion strains, locus YML094W, strain GIM5, stronger effect = lower value 1 | S. cerevisiae deletion strains, locus YMR219W, strain ESC1, stronger effect = lower value 0.996 | S. cerevisiae deletion strains, locus YMR263W, strain SAP30, stronger effect = lower value 0.994 | S. cerevisiae deletion strains, locus YMR307W, strain GAS1, stronger effect = lower value 0.872 | S. cerevisiae deletion strains, locus YNL128W, strain TEP1, stronger effect = lower value 1.01 | S. cerevisiae deletion strains, locus YNL153C, strain GIM3, stronger effect = lower value 0.932 | S. cerevisiae deletion strains, locus YNL298W, strain CLA4 (second series), stronger effect = lower value 0.987 | S. cerevisiae deletion strains, locus YNL322C, strain KRE1, stronger effect = lower value 0.993 | S. cerevisiae deletion strains, locus YNR030W, strain Alg12, stronger effect = lower value 0.987 | S. cerevisiae deletion strains, locus YPL055C, strain LGE1, stronger effect = lower value 0.99 | S. cerevisiae deletion strains, locus YPL241C, strain CIN2, stronger effect = lower value 0.936 | S. cerevisiae deletion strains, locus YPR135W, strain CTF4, stronger effect = lower value 1.03 | S. cerevisiae strains, strain wild type, stronger effect = lower value 1.01
